Assay outcomes as filed in PubChem BioAssay.
This is a sample that favours compounds with a hit; in the whole collection about 8.2% have one here.
ELG1 DNA repair = ELG1-dependent DNA repair inhibition | HEK293T ELG1-luciferase reporter, luminescence, 16 h; DNA damage induced by 5-fluorouridine | Potency, µM (titrated, usually from 46.1 µM), for the others: at the top dose activity change, negative = inhibition, hits mostly inhibitors | 330,000 tested, 2.3% active | AID 504467; note: % is set by controls: 0 for no effect and ±100 for the full control effect; nearly all actives have a fitted effect of over 55% in size
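Overnight (16 hr) co-exposure of 2,000 cells/well to 5-fluorouridine and compound at 37 °C preceded detection. Luciferase was quantified via ONE-Glo luminescence; loss of signal denotes inhibition.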
SW480 rereplic = induces DNA re-replication in SW480 colon adenocarcinoma cells. 340,000 tested, 1.8% active. SW480 DNA re-replication, Hoechst DNA content imaging, 48 h. AID 624297. Potency, µM (top dose mostly 46.1 µM), without a hit: at the top dose re-replication activation, usual class: activators; note: % of control where 0% means no effect; nearly all actives have a fitted effect of over 55% in size
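Hoechst fluorescence of nuclei (405 nm excitation, 500-530 nm emission) measured by plate-scanning imager after 48 hr compound exposure at 37 C; re-replication scored as increased number of nuclei with elevated intensity.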
KB-V1 cytotox = KB-V1 MDR subline cytotoxicity; AID 1347076; Potency, µM (titrated, usually from 46.1 µM), most hits filed as cytotoxic; KB-V1 MDR cells viability, CellTiter-Glo, 72 h; 400,000 tested, 3.4% active; note: % is set by controls: 0 for no effect and ±100 for the full control effect; nearly all actives have a fitted effect of over 60% in size
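Drug-selected KB-V1 cells, grown in DMEM lacking phenol red with 10% FBS, receive compound titrations; after three days at 37 degrees C, surviving cell ATP is quantified by CellTiter-Glo luminescence and responses normalized and curve-fitted.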
MCF10A rereplic = DNA re-replication induction in MCF 10a cells; MCF 10A DNA re-replication, Hoechst nuclear intensity, 48 h; Potency, µM (top dose mostly 46.1 µM), for the others: at the highest dose activity, positive = re-replication, most hits filed as activators; 350,000 tested, 2.9% active; AID 624296; note: % of control where 0% means no effect; nearly all actives have a fitted effect of over 50% in size
KB-3-1 cytotox = KB-3-1 parental cell cytotoxicity; Potency, µM (highest dose often 46.1 µM), most hits filed as cytotoxic; 400,000 tested, 1.4% active; KB-3-1 viability, CellTiter-Glo ATP luminescence, 72 h; note: % is set by controls: 0 for no effect and ±100 for the full control effect; nearly all actives have a fitted effect of over 60% in size
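Cytotoxicity measured as CellTiter-Glo luminescence after 72 h at 37 C. Compound titrations were pinned onto drug-naive KB-3-1 parental adenocarcinoma cells grown in DMEM with 10% FBS, and normalized data fitted to concentration-response curves.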
Active calls of the source: *; i = inactive; u = inconclusive; x = no result given; ! = not active in a repeat. Calls come from the whole dose curve; as a rule, active = well fitted curve in the direction sought with a large enough effect; inconclusive = small, poorly fitted or top-dose-only effect, or another doubt; inactive = no such curve, though single readings can be large; an effect the other way counts as inactive or inconclusive. Potency is the fitted concentration of half-maximal effect.

SMILES | ELG1 DNA repair | SW480 rereplic | KB-V1 cytotox | MCF10A rereplic | KB-3-1 cytotox
O=C(c1ccccc1)c1cccc(NC(=O)c2ccco2)c1 | u | -5.1% | i | -2.2% | i
Cc1ccc(C)c(C(=O)OCC(=O)Nc2cccc(S(=O)(=O)N3CCCCC3)c2)c1 | -7.9% | u | u | 8.0% | 14.6µM*
Cc1ccc(Cl)c(NC(=O)CSc2cccc[n+]2[O-])c1Cl | 4.7% | -6.2% | i | 0.4% | i
CCOc1ccc(N2C(=O)CC(Cc3cc(C)cc(C)c3)C2=O)cc1 (centres undefined) | -22.4% | -1.1% | i | -0.5% | i
COc1cc(-c2cc(=O)c3c(C)cc(O)cc3o2)cc(OC)c1OC | x | -1.2% | 2.59µM* | 1.6% | u
N#CC1=C(N)OC2=C(CCc3ccccc32)C1c1ccccc1Cl (centres undefined) | u | 8.2µM* | 4.61µM* | 2.91µM* | u
CCc1nc2ccc(C(=O)N(C)Cc3ccco3)cn2c1N(CC)C(=O)NCCc1ccccc1 | x | x | i | x | i
Cc1cc2nc(CCN(C(=S)NCC(C)C)C3CCCC3)[nH]c2cc1C | u | -1.6% | 16.4µM* | 3.4% | i
CC(CC(=O)NCCc1ccc(Cl)cc1)S(=O)(=O)c1ccc2c(c1)NC(=O)CO2 (centres undefined) | u | -3.2% | i | -2.4% | i
CCOC(=O)CCc1c(C)c2ccc(O)cc2oc1=O | -6.4% | -2.4% | i | -11.2% | i
CCc1ccc(NC(=O)C(=O)NCCN2CCN(Cc3ccc([N+](=O)[O-])cc3)CC2)cc1 | -15.2% | 2.4% | i | u | i
O=C(O)COc1ccc(NC(=O)c2ccc3c(c2)C(=O)N(CC2CCCO2)C3=O)cc1 (centres undefined) | x | x | i | x | i
O=C1CCc2cc([S+](=O)([O-])NC3CCOCC3)ccc2N1 | x | x | i | x | i
CCOC(=O)c1c(NC(=O)c2ccccc2)sc2c1CCc1ccccc1-2 | -6.7% | u | i | 20.6µM* | i
O=C(OCCNc1ccc(C(F)(F)F)cc1[N+](=O)[O-])c1cc2ccccc2oc1=O | 17.1% | -4.0% | i | -2.7% | i
C=CCOC(=O)N1CCC2CC1c1cc(-c3cccc(C)c3)ccc12 (centres undefined) | x | -0.5% | i | u | i
CCOC(=O)[C@]12CCC=C1N(Cc1ccc(Cl)cc1Cl)C(=O)[C@H](CC(=O)N1CCN(C(=O)c3ccco3)CC1)C2 | x | x | 10.3µM* | x | i
CC(=O)Oc1ccc(N(C(C)=O)S(=O)(=O)c2ccc3ccccc3c2)cc1 | 20.6µM* | -9.7% | i | -5.9% | i
Cc1nc(N2CCCCC2)c2c(-c3cccs3)csc2n1 | u | 1.7% | i | 20.6µM* | i
CC[C@@H](C)[C@@H](C(=O)N1CCN(C(=O)OC(C)(C)C)CC1)n1cc(CCCCNC(=O)OC(C)(C)C)nn1 | 20.6µM* | -3.8% | 20.6µM* | u | u
CNc1ccc2ncc(-c3ccc(OC)c(OC)c3)n2n1 | x | x | i | x | i
O=C(NNc1ccccc1Br)C(O)(c1cccc(C(F)(F)F)c1)c1cccc(C(F)(F)F)c1 | u | u | 18.4µM* | u | u
C=CCN1C(=O)C(C)(C)N(C(=O)c2cccc([N+](=O)[O-])c2)c2ccccc21 | u | 7.3% | u | -4.0% | i
CCOC(=O)c1c(NC(=O)c2ccccc2Cl)sc2c1CCc1ccccc1-2 | -4.8% | -695.2% | u | 16.4µM* | i
O=C(Nc1cccnc1)c1cccc(NC(=O)c2ccco2)c1 | -18.6% | -6.5% | i | u | i
COCCNc1oc(-c2ccc(C)cc2)nc1C#N | u | -173.3% | 23.1µM* | 1.7% | i
O=C1NC(c2ccccc2Cl)Nc2ccccc21 (centres undefined) | -7.2% | 16.4µM* | u | u | u
CSc1nc(N(C)NC(=O)c2ccccc2)c2ccccc2n1 | 8.4% | u | 1.16µM* | 1.64µM* | 1.03µM*
c1ccc(-c2c3ccccc3nc3[nH]c4ccccc4c23)cc1 | 4.6% | 11.6µM* | i | u | i
